Screens: PubChem, National Center for Advancing Translational Sciences (NCATS)
Sampled rows, rich in hits. Any-hit rate of the full collection: about 12%.
HP1b chromo inh – HP1-beta chromodomain-methylated histone interaction inhibition | P83916 | AlphaScreen HP1-beta / biotin-H3K9me3 peptide binding | Potency, µM (titrated, usually from 114 µM), for inactives: at the top dose activity change, negative = inhibition, usual class: inhibitors | hit rate 0.56% among 390,000 | AID 540317; further: nearly all actives have a fitted effect of over 70% in size
Target sequence (P83916 whole entry, looked up): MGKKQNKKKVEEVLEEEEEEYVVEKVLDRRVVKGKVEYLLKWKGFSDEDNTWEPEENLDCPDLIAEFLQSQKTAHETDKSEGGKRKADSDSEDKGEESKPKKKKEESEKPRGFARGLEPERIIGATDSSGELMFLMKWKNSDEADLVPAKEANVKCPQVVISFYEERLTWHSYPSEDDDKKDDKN
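AlphaScreen: HP1-beta (50 nM) preformed 30 min with biotin-H3(1-18)K9me3 peptide (50 nM) in PBS pH 7.4, 0.01% Tween-20. Compound added for 30 min at RT, then streptavidin donor/nickel chelate acceptor beads (10 ug/mL) for 30 min.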
JMJD2A Tudor inh – JMJD2A Tudor domain (human) inhibition. O75164. AlphaScreen JMJD2A-Tudor / H3K4me3 peptide binding. Potency, µM (top dose mostly 114 µM), without a hit: top-dose activity change, negative = inhibition, usual class: inhibitors. hit rate 4.4% among 390,000. AID 504339; further: on the % scale 0 is the no-effect control and ±100 the full control effect; nearly all actives have a fitted effect of over 50% in size
Sfp inh – Sfp phosphopantetheinyl transferase inhibition | Biochemical Sfp PPTase activity, qHTS | Potency, µM, inactives show largest response in the series, negative = inhibition, actives largely listed as inhibitors | hit rate 3.5% among 310,000;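 further: the enzyme is Sfp with the accession as filed and its product quenches rhodamine fluorescence; 0% = enzyme reaction without inhibitor and -100% = no enzyme wells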
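Fluorescence-quenching assay with 15 nM Sfp, 5 uM rhodamine-CoA and 12.5 uM BHQ-2-labelled ybbR peptide in pH 7.6 Hepes/MgCl2 buffer. Enzyme was pre-incubated with compound for 15 min at room temperature. Rate was taken from the 30-min fluorescence change (525/598 nm).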
PLK1 PBD inh – blocks phosphopeptide binding to human PLK1 polo-box domain | AID 720504 | Potency, µM, without a hit: max response, negative = inhibition, actives largely listed as inhibitors | hit rate 2.8% among 360,000 | Plk1 PBD binding of FITC phosphopeptide, fluorescence polarization; further: series mostly up to about 57 µM; on the % scale 0 is the no-effect control and ±100 the full control effect; nearly all actives have a fitted effect of over 65% in size
Target sequence (P53350 whole entry, looked up, the tested form may be a part): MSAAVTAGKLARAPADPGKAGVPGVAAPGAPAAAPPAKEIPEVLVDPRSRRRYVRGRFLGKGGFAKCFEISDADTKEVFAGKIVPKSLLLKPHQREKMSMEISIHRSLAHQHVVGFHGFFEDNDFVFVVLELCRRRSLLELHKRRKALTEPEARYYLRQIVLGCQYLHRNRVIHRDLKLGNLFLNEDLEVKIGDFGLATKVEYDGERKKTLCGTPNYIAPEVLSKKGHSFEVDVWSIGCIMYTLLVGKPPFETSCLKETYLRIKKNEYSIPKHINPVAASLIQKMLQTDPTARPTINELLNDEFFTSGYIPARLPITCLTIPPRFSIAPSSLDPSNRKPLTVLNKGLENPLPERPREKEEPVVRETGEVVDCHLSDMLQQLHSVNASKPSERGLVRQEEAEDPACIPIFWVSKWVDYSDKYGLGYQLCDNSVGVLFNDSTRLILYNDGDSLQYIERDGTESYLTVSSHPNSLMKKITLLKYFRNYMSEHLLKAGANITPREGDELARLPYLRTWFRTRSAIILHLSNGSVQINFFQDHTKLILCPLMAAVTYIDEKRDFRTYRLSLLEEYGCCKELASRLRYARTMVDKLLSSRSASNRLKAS
BAZ2B inh – blocks human BAZ2B. Q9UIF8. AlphaScreen BAZ2B-H3K14Ac peptide displacement. Potency, µM (doses to about 114 µM), for inactives: at the top dose activity change, negative = inhibition, usual class: inhibitors. hit rate 4.4% among 360,000; further: on the % scale 0 is the no-effect control and ±100 the full control effect; nearly all actives have a fitted effect of over 60% in size
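Compounds, titrated to a top concentration of 110 uM, were incubated 30 min at room temperature with preformed BAZ2B/acetyl-K14 H3 peptide complex (50 nM each). Proximity signal was measured by AlphaScreen after 20 min with beads.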
G9a inh – G9a (human) methyltransferase inhibition; AID 504332; Potency, µM (highest dose often 102 µM), without a hit: top-dose activity, negative = inhibition, usual class: inhibitors; Q96KQ7; G9a H3K9 monomethylation, AlphaScreen, 2 h; hit rate 8.8% among 350,000; further: on the % scale 0 is the no-effect control and ±100 the full control effect; nearly all actives have a fitted effect of over 75% in size
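AlphaScreen detection with an anti-monomethyl H3K9 antibody quantified product after a 2 h room-temperature reaction containing 500 nM biotinylated H3K9 peptide, 20 µM SAM and 20 nM enzyme, which had been preincubated 15 min with compound.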
* marks the source's active call; other numbers are inactive results; ! = not active in a repeat; [ ] = remark or other dose. The call rests on the fitted dose curve; in most records, active means well fitted curve in the direction sought with a large enough effect; inconclusive means small, poorly fitted or top-dose-only effect, or another doubt; inactive means no such curve, though single readings can be large; an effect the other way counts as inactive or inconclusive. Potency means the concentration at half of the fitted maximal effect.

What do the screens show for `CCOc1ccc(-c2cnc(NCc3cccc4ccccc34)n2CCOC)cc1`?
HP1b chromo inh: inconclusive; JMJD2A Tudor inh: 14.1µM*; Sfp inh: 56.2µM*; PLK1 PBD inh: -14.4%; BAZ2B inh: 39.8µM*

Results for Cc1ccc(N(CCC#N)C(=O)COC(=O)c2cc(C)no2)cc1 ?
HP1b chromo inh: 14.4%; JMJD2A Tudor inh: -13.1%; PLK1 PBD inh: -0.6%; BAZ2B inh: 10.5%; G9a inh: 22.4µM*

How did CC(=O)OC(C=C(C)C)C/C(C)=C/COc1c2ccoc2cc2oc(=O)ccc12 (stereo not given) do in these assays?
HP1b chromo inh: 103.8%; JMJD2A Tudor inh: 20.3%; PLK1 PBD inh: 0.9%

How did CCCCN(CCO)CCCC do in these assays?
HP1b chromo inh: 35.6%; JMJD2A Tudor inh: 0.0%; PLK1 PBD inh: 0.9%; BAZ2B inh: -5.0%; G9a inh: 9.3%[0.501 µM]

How did CCc1ccc(-n2c(=O)c3c4c(sc3n(CC(=O)NCCCOC)c2=O)CCCC4)cc1 do in these assays?
HP1b chromo inh: 26.9%; JMJD2A Tudor inh: -0.3%; BAZ2B inh: 2.5%; G9a inh: 3.7%[59 µM]

How did CCN1CCN(CCCN(Cc2ccco2)C(=S)Nc2ccc(Cl)c(C)c2)CC1 do in these assays?
HP1b chromo inh: 10.3%; JMJD2A Tudor inh: -18.2%; Sfp inh: 13.1%; PLK1 PBD inh: -0.1%; BAZ2B inh: -19.7%; G9a inh: inconclusive

Results for Cc1ccc(NC2=C(Cl)C(=O)OC2OC(=O)c2ccccc2)c(C)c1 (stereo not given) ?
HP1b chromo inh: 16.5%; JMJD2A Tudor inh: -15.0%; Sfp inh: 50.1µM*; PLK1 PBD inh: -7.4%; G9a inh: inconclusive

What do the screens show for `CC(C)CCCC(C)C1CCC2C3=CC[C@@H]4CC(O)CC[C@@]4(C)C3CC[C@]21C` (stereo not given in full)?
Sfp inh: -13.1%

What do the screens show for `Cc1ccc(C(=O)Nc2cccc(C(=O)O)c2)cc1S(=O)(=O)N1CCCC1`?
HP1b chromo inh: 38.6%; JMJD2A Tudor inh: -2.6%; BAZ2B inh: 4.0%; G9a inh: 12.6%[59 µM]

What do the screens show for `COc1cccc2cc(-c3ccnc(=S)[nH]3)oc12`?
Sfp inh: 5.2%; BAZ2B inh: 2.7%; G9a inh: 0.5%

What do the screens show for `Cc1cccc(C(CC(=O)NCc2ccco2)c2ccccc2)c1O` (stereo not given)?
HP1b chromo inh: 41.5%; JMJD2A Tudor inh: -20.7%; Sfp inh: 3.1%; PLK1 PBD inh: -18.7%; BAZ2B inh: inconclusive; G9a inh: 44.7µM*

How did COc1cccc(C2C(C#N)=C(NC(=O)NCc3ccccc3)Oc3ccc4ccccc4c32)c1 (stereo not given) do in these assays?
JMJD2A Tudor inh: -10.3%

How did CCOCCCn1c(SCC(=O)Nc2ccccc2)nc2ccccc2c1=O do in these assays?
HP1b chromo inh: 54.8%; JMJD2A Tudor inh: -1.4%; Sfp inh: 7.9%; PLK1 PBD inh: -8.4%; BAZ2B inh: 6.2%[0.457 µM]

How did Cc1ccc(N(CCC#N)C(=O)COC(=O)C2CCN(S(=O)(=O)c3ccc(C)c(C)c3)CC2)cc1 do in these assays?
HP1b chromo inh: 33.7%; JMJD2A Tudor inh: -2.7%; PLK1 PBD inh: 6.7%; BAZ2B inh: -32.3%; G9a inh: 44.7µM*

Results for COc1ccc(S(=O)(=O)Nc2ccc(NC(C)=O)cc2)cc1OC ?
HP1b chromo inh: 26.8%; JMJD2A Tudor inh: -9.3%; Sfp inh: 7.0%; PLK1 PBD inh: -0.4%; BAZ2B inh: -1.9%; G9a inh: -3.6%[12.7 µM]

What do the screens show for `COc1ccc(OC)c(CN2CCC(Cc3ccccc3)CC2)c1`?
HP1b chromo inh: inconclusive; JMJD2A Tudor inh: 50.1µM*; Sfp inh: -21.8%; PLK1 PBD inh: 0.8%; BAZ2B inh: 56.2µM*

What do the screens show for `CCCCCN1C2=NCCN2c2ccccc21`?
HP1b chromo inh: inconclusive; JMJD2A Tudor inh: -18.3%[11.4 µM]; Sfp inh: -3.1%; PLK1 PBD inh: 23.8µM*; BAZ2B inh: -2.4%; G9a inh: 21.4%[59 µM]

How did COCCNC(=O)c1ccccc1N(Cc1ccccc1)S(=O)(=O)c1ccc(C)cc1 do in these assays?
HP1b chromo inh: -16.9%; JMJD2A Tudor inh: -17.2%; Sfp inh: -9.1%; PLK1 PBD inh: 26.7µM*; BAZ2B inh: -16.2%; G9a inh: -34.1%

What do the screens show for `Nc1ncnc2c1ncn2[C@@H]1O[C@H](COP(=O)(O)OP(=O)(O)CP(=O)(O)O)[C@@H](O)[C@H]1O`?
Sfp inh: 1.3%; G9a inh: -4.6%[59 µM]

What do the screens show for `COc1ccc(-n2cc(CN(C)C3CCOCC3)c(-c3cccc(F)c3)n2)cc1`?
HP1b chromo inh: -12.5%; JMJD2A Tudor inh: -6.8%; Sfp inh: 9.4%; PLK1 PBD inh: 23.8µM*; BAZ2B inh: -6.2%; G9a inh: 15.6%

What do the screens show for `CCC1CCCCN1S(=O)(=O)c1ccc(C(=O)Nc2nnc(-c3ccccc3Cl)o2)cc1` (stereo not given)?
HP1b chromo inh: 45.6%; JMJD2A Tudor inh: -18.0%; Sfp inh: 13.0%; PLK1 PBD inh: inconclusive; BAZ2B inh: 7.1%; G9a inh: -4.7%[59 µM]

How did Cc1ccc(/C=C2\SC(=S)N(CC3CCCO3)C2=O)o1 (stereo not given) do in these assays?
HP1b chromo inh: 31.6µM*; JMJD2A Tudor inh: 35.5µM*; Sfp inh: 10µM*; PLK1 PBD inh: 23.8µM*; BAZ2B inh: 31.6µM*; G9a inh: 5.62µM*

How did CCOC(=O)c1cc(-c2ccc(/C=C3/C(=O)N(c4ccc(C(=O)O)cc4)N=C3C)o2)ccc1Cl do in these assays?
HP1b chromo inh: inconclusive; JMJD2A Tudor inh: 14.1µM*; Sfp inh: -4.2%; PLK1 PBD inh: 0.844µM*; BAZ2B inh: 17.8µM*; G9a inh: 7.08µM*

How did Cc1ccc(-c2onc(C)c2C)cc1S(=O)(=O)NCc1ccc(N(C)C)cc1 do in these assays?
HP1b chromo inh: inconclusive; JMJD2A Tudor inh: 39.8µM*; BAZ2B inh: 35.5µM*; G9a inh: 11.2µM*

What do the screens show for `O=C(Cn1cc(CNC(=O)c2ccccc2)nn1)Nc1cc(C(F)(F)F)ccc1Cl`?
JMJD2A Tudor inh: -19.9%

Results for O=[N+]([O-])c1ccc(Cl)c(/C=N/N2CCN(Cc3ccccc3)CC2)c1 ?
HP1b chromo inh: 28.6%; JMJD2A Tudor inh: 5.3%; Sfp inh: 5.5%; PLK1 PBD inh: 3.2%; BAZ2B inh: 10µM*; G9a inh: 39.8µM*

What do the screens show for `N#Cc1c(NC(=O)c2ccccc2)sc2c1CCCCC2`?
HP1b chromo inh: 9.2%; JMJD2A Tudor inh: -11.6%; Sfp inh: 0.9%; PLK1 PBD inh: -6.9%; BAZ2B inh: 13.2%; G9a inh: 10.9%[59 µM]

What do the screens show for `O=c1oc2cc([N+](=O)[O-])ccc2nc1/C=C(O)/C=C/c1ccccc1`?
Sfp inh: 50.1µM*; BAZ2B inh: 50.1µM*; G9a inh: 35.5µM*
